Screening results as filed in PubChem.
Only some compounds are listed: those with a hit (about 1.4% of all), similar ones and a draw of the others.
MbtI inh: MbtI salicylate synthase inhibitors, primary screen, biochemical, fluorescence intensity. P9WFX0. purified MbtI enzyme, fluorescence intensity read-out. inhibition, % (no concentration beside the values). 100,000 tested, 0.89% active. AID 493033, 2011; in the data active = inhibition mostly above about 56%, no sharp cut-off; inactive = mostly below about 77%
PV pol inh: poliovirus RdRp elongation inhibitors, primary screen, biochemical, fluorescence polarization, total intensity | 150,000 tested, 0.66% active | AID 588519, 2011 | % elongation, % (compound at 16.7 µg/mL) | Genome polyprotein (Poliovirus type 1 (strain Mahoney)), P03300 | poliovirus polymerase elongation; hits give low values; in the data active = % elongation below about 90%
Target sequence (P03300 1749-2209 limits assumed): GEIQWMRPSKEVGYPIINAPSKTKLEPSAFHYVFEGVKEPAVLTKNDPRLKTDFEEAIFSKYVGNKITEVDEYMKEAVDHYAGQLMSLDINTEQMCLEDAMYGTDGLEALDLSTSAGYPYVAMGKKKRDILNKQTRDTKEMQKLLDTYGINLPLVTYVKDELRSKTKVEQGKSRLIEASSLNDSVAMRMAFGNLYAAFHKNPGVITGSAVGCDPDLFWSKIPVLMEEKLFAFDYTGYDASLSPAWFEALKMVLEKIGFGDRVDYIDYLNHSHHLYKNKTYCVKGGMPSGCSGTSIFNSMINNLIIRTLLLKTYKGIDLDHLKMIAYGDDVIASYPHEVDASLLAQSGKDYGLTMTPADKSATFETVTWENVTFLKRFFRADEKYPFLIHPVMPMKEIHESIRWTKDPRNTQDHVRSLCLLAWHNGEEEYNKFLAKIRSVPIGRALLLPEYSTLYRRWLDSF
AID504770: growth inhibition of E. coli YBA685, primary screen, V. cholerae RctB inhibitors; E. coli YBA685 rctB-dependent plasmid, OD600 growth, 3 h; hits give low values; z-score (concentration not given with the values); 130,000 tested, 0.27% active; AID 504770, 2011; in the data active = z-score below about -2, passing the limit was not always enough
MenB inh: M. tuberculosis MenB inhibitors, primary screen, biochemical, absorbance. 1,4-dihydroxy-2-naphthoyl-CoA synthase (Mycobacterium tuberculosis (strain ATCC 25618 / …. MenB enzyme assay, absorbance read-out. inhibition, % (test concentration not listed). 100,000 tested, 0.43% active; in the data active = inhibition above about 21%, passing the limit was not always enough
Numbers without * were called inactive.

How did COc1ccc(C)cc1NC(=O)CN(C)Cc1nc2ccccc2c(=O)[nH]1 do in these assays?
MbtI inh: 10; PV pol inh: 89*; AID504770: -0.15; MenB inh: -38

How did Cn1c(=O)[nH]c2c(nc(-c3ccccc3)n2C)c1=O do in these assays?
PV pol inh: 109; AID504770: 2.1; MenB inh: 5

What do the screens show for `CCCNC(=O)c1ccc2ncsc2c1`?
MbtI inh: 22; PV pol inh: 105; AID504770: -0.6; MenB inh: -11

Results for O=C(OCC(=O)N1CCCCC1)c1cc(-c2ccccc2)nc2ccccc12 ?
MbtI inh: 12; PV pol inh: 105; AID504770: 0.75

How did O=C(Nc1ccc(C(=O)N2CCN(c3ccc(F)cc3)CC2)cc1)c1nsc2ccccc12 do in these assays?
PV pol inh: 102

What do the screens show for `Cc1nc(-c2c(C)[nH]c3ccccc23)cs1`?
MbtI inh: 87*; PV pol inh: 89*; AID504770: 0; MenB inh: 9

Results for O=C1C=CC(=O)C(CCC2=CC(=O)C=CC2=O)=C1 ?
MbtI inh: 98*; PV pol inh: 101; AID504770: 0.6; MenB inh: 14

What do the screens show for `COc1ccc(OC)c(CCNC(=O)C2CCN(c3ncnc4c3nc3n4CCCCC3)CC2)c1`?
PV pol inh: 104

What do the screens show for `CCOc1ccc(C(=O)c2ccccc2C(=O)O)cc1OCC`?
MbtI inh: 9; PV pol inh: 47*; AID504770: 1.8; MenB inh: 6

What do the screens show for `CCOc1nc(NCc2ccco2)nc(N2CC3CC(C2)c2cccc(=O)n2C3)n1` (stereo not drawn)?
MbtI inh: 21; PV pol inh: 101; AID504770: -0.3; MenB inh: 39*

What do the screens show for `C=CCn1c(CSc2ccc(C)cc2)n[nH]c1=S`?
MbtI inh: 74*; PV pol inh: 96; AID504770: -0.15; MenB inh: -75

What do the screens show for `Cc1cccc(-n2cc(-c3ccccc3)c3c(NC4CCCC4)ncnc32)c1`?
PV pol inh: 100

Results for O=C(O)CCC(=O)N1CC(=O)Nc2ccccc21 ?
PV pol inh: 96; AID504770: -0.05; MenB inh: -8

How did C=CCn1c(=O)[nH]c2nc3cc(N=CN(C)C)c(C)cc3nc2c1=O do in these assays?
MbtI inh: -4; PV pol inh: 88; AID504770: -0.3; MenB inh: -21

Results for COc1ccccc1NC(CC(=O)c1ccccc1)C(=O)O (stereo not drawn) ?
PV pol inh: 106; AID504770: 0.45; MenB inh: -9

How did CCCN(CCC)C(=O)Nc1cn(CC(C)C)c(=O)c2ccccc12 do in these assays?
MbtI inh: 120; PV pol inh: 97; AID504770: 0.3; MenB inh: -24

How did Cc1ccc(/C=C/C2=CC(=C(C#N)C#N)CC(C)(C)C2)o1 do in these assays?
MbtI inh: 15; PV pol inh: 151; AID504770: -0.5; MenB inh: -36

What do the screens show for `CCN(CC)c1ncnc2sc(C)c(C)c12`?
MbtI inh: 0; PV pol inh: 100; AID504770: 0.2

How did CCOc1ccc(C2CSc3nc4ccccc4n3C2=O)cc1 (stereo not drawn) do in these assays?
MbtI inh: 3; AID504770: 1.7

Results for COC1=CC(=O)c2ccccc2C1=O ?
MbtI inh: 3; PV pol inh: 85*; AID504770: -2.6*; MenB inh: -7

What do the screens show for `Cn1c(CSc2cc(C(F)(F)F)nc3ccccc23)n[nH]c1=S`?
MbtI inh: 65*; PV pol inh: 100; AID504770: -0.9; MenB inh: 4

How did CN1CCC/C1=C1\C(=O)N(c2ccccc2)N=C1NC(=O)Nc1cccc(Cl)c1 do in these assays?
MbtI inh: 12; PV pol inh: 102; AID504770: -0.7; MenB inh: -6

How did O=c1oc2ccccc2c(O)c1/C=N/N1CCOCC1 do in these assays?
MbtI inh: 3; PV pol inh: 106; AID504770: 0.05; MenB inh: -24

What do the screens show for `CN(C)S(=O)(=O)c1cccc(-c2nnc(SCc3cc(Cl)cc4c3OCOC4)n2N)c1`?
MbtI inh: 86; PV pol inh: 80*; AID504770: 1.6; MenB inh: -28

How did O=C(COc1ccccc1F)NN1C(=O)NC2(CCCCC2)C1=O do in these assays?
MbtI inh: -7; PV pol inh: 105; AID504770: -0.5; MenB inh: -11

Results for Nc1nonc1/C(=N/O)N1CCCC1 ?
MbtI inh: 8; PV pol inh: 101; AID504770: 1.4; MenB inh: 26

What do the screens show for `Cc1ccc(-c2csc(-c3nnn(-c4ccc(C)c(C)c4)c3N)n2)cc1`?
MbtI inh: 19; PV pol inh: 27*; AID504770: 2.6; MenB inh: 8
